In the OligoGym collection:

How the values were obtained:
Test in all cases: pooled miR-30 sensor sort-seq; sequence = guide strand
Conditions in all cases: shRNA
[1] = biological target: NODAL
[2] = biological target: NMRAL1
[3] = biological target: NOL7
[4] = biological target: NMUR2
[5] = biological target: NPBWR1
[6] = biological target: NR4A3
[7] = biological target: NPSR1
[8] = biological target: NR3C1
[9] = biological target: NRGN
[10] = biological target: NTRK3
[11] = biological target: NUP54
[12] = biological target: ODF3L1
[13] = biological target: OSR1
[14] = biological target: OSBPL3
Note: reference of the scale not given here.

Sequence: ATGTATGCATGGTTGGTCGGAT
- sensor-assay potency score (higher = more potent) [1]: -0.818

Sequence: TTGGTCACGATGAAGGTGGCGT
- sensor-assay potency score (higher = more potent) [2]: -0.0574

Sequence: TGGTGATCTAGGAGCACTCTGC
- sensor-assay potency score (higher = more potent) [1]: -1.24

Sequence: TTTTTGTACTTTAACTTTCTTG
- sensor-assay potency score (higher = more potent) [3]: -0.529

Sequence: TTGTTGACTGATTTTCTGCAGG
- sensor-assay potency score (higher = more potent) [4]: -0.441

Sequence: TACTCCTCGGCCGTGTGCCTGC
- sensor-assay potency score (higher = more potent) [2]: -0.836

Sequence: TTGTTCTTGACATCTGTTCACT
- sensor-assay potency score (higher = more potent) [4]: -0.626

Sequence: TGGATCTTCTAGTTTCTGCTGG
- sensor-assay potency score (higher = more potent) [4]: 0.385

Sequence: TCGGGTCACCACTCGAACCTTG
- sensor-assay potency score (higher = more potent) [2]: -0.891

Sequence: TAGTCCTCAGGAGTCATCTTGG
- sensor-assay potency score (higher = more potent) [2]: -0.467

Sequence: TTGGCATCGTGCACGACCTTGC
- sensor-assay potency score (higher = more potent) [2]: 0.214

Sequence: TTGACTGATTTTCTGCAGGGTC
- sensor-assay potency score (higher = more potent) [4]: -0.256

Sequence: ATCACCGCGTAGACAACTGGTA
- sensor-assay potency score (higher = more potent) [5]: -0.96

Sequence: TCTTGTTGCATAGCTCTTCGAC
- sensor-assay potency score (higher = more potent) [6]: -0.437

Sequence: TTTTTCTGCACTGTTCTCTTGA
- sensor-assay potency score (higher = more potent) [6]: 0.598

Sequence: TAAGTAATGTCTGATCTTCTTT
- sensor-assay potency score (higher = more potent) [6]: -0.546

Sequence: TGGTCTTTTAAACTGCTTGTGA
- sensor-assay potency score (higher = more potent) [6]: -0.937

Sequence: TGAATCGCCAATTAATATCTGT
- sensor-assay potency score (higher = more potent) [7]: -0.0374

Sequence: TTACATTGGTCGTACATGCAGG
- sensor-assay potency score (higher = more potent) [8]: -0.108

Sequence: TTTAGCTGCGCACAGAACGAAA
- sensor-assay potency score (higher = more potent) [9]: -1.54

Sequence: ATCGACAGTACTGACATCGGTT
- sensor-assay potency score (higher = more potent) [6]: -0.324

Sequence: TCTTTATCTTCTTCCGCGCCAT
- sensor-assay potency score (higher = more potent) [9]: -0.595

Sequence: TTCATCTATCAACAGGTCTGAT
- sensor-assay potency score (higher = more potent) [8]: -0.68

Sequence: TAGGGTTTTATAGAAGTCCATC
- sensor-assay potency score (higher = more potent) [8]: -1.08

Sequence: TATCTGTACGGACAACTTCTTT
- sensor-assay potency score (higher = more potent) [6]: -1

Sequence: TTGCATAAACAAGAGAGCTGGA
- sensor-assay potency score (higher = more potent) [9]: 0.0661

Sequence: TATTGTTCACATTCCAACCCAG
- sensor-assay potency score (higher = more potent) [9]: -0.138

Sequence: TGTCTAGAATGTCGTCGTCCGG
- sensor-assay potency score (higher = more potent) [9]: -1.75

Sequence: TTCACCTACAGCTACAGTCAGG
- sensor-assay potency score (higher = more potent) [8]: -1.07

Sequence: TGACTTATTATTGACAACGAAG
- sensor-assay potency score (higher = more potent) [8]: -1.46

Sequence: TCTAGAATGTCGTCGTCCGGCT
- sensor-assay potency score (higher = more potent) [9]: -0.833

Sequence: TACCCTTCCAGTTCTCTCGTTG
- sensor-assay potency score (higher = more potent) [7]: 0.107

Sequence: TTTATCTTCTTCCGCGCCATGT
- sensor-assay potency score (higher = more potent) [9]: -1.14

Sequence: TTTTCTTCGAATTTTATCGATG
- sensor-assay potency score (higher = more potent) [8]: -1.06

Sequence: TTTCTTTAAGTGAGTGTGCTTG
- sensor-assay potency score (higher = more potent) [9]: -0.361

Sequence: TTTCAGTGCAAGCCACTGGGGA
- sensor-assay potency score (higher = more potent) [7]: -0.49

Sequence: TAATGTCTGATCTTCTTTGGGG
- sensor-assay potency score (higher = more potent) [6]: 0.115

Sequence: TTGGACAGTGTCCTCTTCCCAA
- sensor-assay potency score (higher = more potent) [7]: -1.13

Sequence: TCGTCGTCCGGCTTGGAGCAGG
- sensor-assay potency score (higher = more potent) [9]: -0.878

Sequence: TTTGCATAAACAAGAGAGCTGG
- sensor-assay potency score (higher = more potent) [9]: -0.297

Sequence: TAGAAAAAACTGTTCGACCAGG
- sensor-assay potency score (higher = more potent) [8]: -0.371

Sequence: TTGAAGAAAACTTTACAGCTTC
- sensor-assay potency score (higher = more potent) [8]: 0.56

Sequence: TATCTTCTTCCGCGCCATGTGG
- sensor-assay potency score (higher = more potent) [9]: -1.11

Sequence: TAAACTGCTTGTGATCTTGTTG
- sensor-assay potency score (higher = more potent) [6]: -0.255

Sequence: TTGACAAAACCAGATCTCCATT
- sensor-assay potency score (higher = more potent) [8]: -1.1

Sequence: TCCAACACTGAGACACTTCTGA
- sensor-assay potency score (higher = more potent) [6]: -0.139

Sequence: TTGCATAGCTCTTCGACTCTCT
- sensor-assay potency score (higher = more potent) [6]: 0.177

Sequence: TTGAAGTACATGGAGGTGCTGG
- sensor-assay potency score (higher = more potent) [6]: -0.481

Sequence: TAGCGCAGCCTCCTGGAGCTGA
- sensor-assay potency score (higher = more potent) [7]: -0.612

Sequence: TTGAGCGTAGTCATGATCCTCC
- sensor-assay potency score (higher = more potent) [8]: 0.514

Sequence: TTCAGGTTCAATAACCTCCAAC
- sensor-assay potency score (higher = more potent) [8]: -0.915

Sequence: TAGAATATTGACACACTTGAAT
- sensor-assay potency score (higher = more potent) [8]: -0.527

Sequence: TAGAATGTCGTCGTCCGGCTTG
- sensor-assay potency score (higher = more potent) [9]: -0.236

Sequence: TAGACAGTGAGGGCAACACTGG
- sensor-assay potency score (higher = more potent) [10]: -1.18

Sequence: TTTGTAGATCTCCTTGATGTTC
- sensor-assay potency score (higher = more potent) [10]: -1.01

Sequence: TTCCTGTTTGATTAGGACCTGT
- sensor-assay potency score (higher = more potent) [11]: 0.0888

Sequence: TGTCATGATCTATGTAGCCCGT
- sensor-assay potency score (higher = more potent) [12]: -0.612

Sequence: TTGAGGTCCATCACTCTGTATG
- sensor-assay potency score (higher = more potent) [12]: -1.32

Sequence: TTGGAGTGAATATATCTGTGGT
- sensor-assay potency score (higher = more potent) [13]: 0.0172

Sequence: TGAAGCTATAGTATTGCTCGTA
- sensor-assay potency score (higher = more potent) [14]: -0.222
